# Source: PubChem
# MIN6 prolif: induces beta-cell replication in MIN6 cells | hit rate 0.29% among 330,000 | proliferation, % at 10 µM | MIN6 cells proliferation, ATPlite luminescence, 48 h; cells starved in 0.2% serum; 100% = growth in 10% serum;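 active = compounds whose signal lies at least 3.5 SD above the mean of all wells on their plate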;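 note: 0% = DMSO-treated cells in low-serum medium and 100% = 10% serum control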
# m-calpain inh: inhibitors of pig calpain II; purified calpain II, fluorogenic peptide substrate, 30 min; inhibition, % at 16 µM; hit rate 0.37% among 220,000; AID 1236;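 active = inhibition above about 50%, limit read from the data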
# FAS TE block: blocks the thioesterase domain of human fatty acid synthase; P49327; recombinant FAS-TE, OMFH fluorogenic substrate, fluorescence endpoint; inhibition, % at 15 µM; hit rate 0.67% among 360,000; AID 602261;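 active = compounds whose normalised, plate-corrected inhibition of enzyme fluorescence in the single-dose primary screen is 50% or more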;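 note: 0% = DMSO with enzyme and 100% = substrate without enzyme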
# aDG glyco act: alpha-DG glycosylation activation; Pro5-aDG cells, alpha-DG glycosylation AlphaScreen (IIH6); 0% Pro5, 100% B10-LARGE cell signal; activation, % at 10 µM; hit rate 0.22% among 360,000;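 active = activation of at least 8% versus controls, or a plate z-score of at least 8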;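 note: Pro5 are CHO cells carrying HIG-tagged alpha-DG that lacks glycosylation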
# Cardio protect: protects H9c2 cardiomyocytes from peroxide injury; H2O2 injury protection, ATPLite, 2 h; protection from H2O2 cell death, % at 20 µM; hit rate 0.63% among 360,000; AID 588492;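 active = compounds giving at least 50% protection of heart cells from peroxide-induced death in the single-dose screen, raw or plate-pattern-corrected value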;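 note: 0% = DMSO wells with peroxide and 100% = DMSO wells without peroxide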
# TAG inh: inhibitors of triacylglycerol accumulation | H9c2 cells, Nile Red lipid (TAG) fluorescence; cells loaded with 200 µM oleic acid | AID 651582 | hit rate 0.66% among 230,000 | inhibition, % at 12.5 µM;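 active = pattern-corrected inhibition of lipid staining of at least 50% with the nuclear-stain viability signal not falling by more than 50%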;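 note: 0% = DMSO wells and 100% = triacsin C control wells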
# H9c2 TAG conf: confirmation of triacylglycerol accumulation inhibitors; H9c2 lipid accumulation, Nile Red fluorescence; cells loaded with 200 µM oleic acid; hit rate 71% among 990; shares compounds with TAG inh; inhibition, % at 12.5 µM; AID 651629;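 active = mean inhibition across replicates of 40% or more; inactive = mean inhibition below 40%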;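 note: plate controls were DMSO only wells for no effect and Triacsin C treated wells for full effect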
# The depositor's hits bear a star; . = not tested or not shown. Most compounds without a hit are left out; they make up all but 2.3% or so of the library.
SMILES,MIN6 prolif,m-calpain inh,FAS TE block,aDG glyco act,Cardio protect,TAG inh,H9c2 TAG conf
O=[N+]([O-])c1ccc(/C=C/c2ccc3cccc([N+](=O)[O-])c3n2)cc1,0,-9,17,-1,-4,.,.
CC(=O)Nc1ccc(-c2ccnc3c2CC(C(=O)NCc2cccc(Cl)c2)O3)cc1 (centres undefined),.,.,4,0,16,58*,63*
CSc1cccc(CNC(=O)C2CCC(=O)N(CCCN3CCCC3=O)C2)c1 (centres undefined),-3,.,-8,0,6,.,.
CCOc1ccccc1-c1cnc(NC)cn1,.,.,-11,0,8,-10,.
CC/C(=N/NC(=O)c1ccccc1O)c1c(C)[nH]n(-c2ccccc2)c1=O,-6,.,20,0,9,7,.
O=C(NCCCN1CCN(CCCNC(=O)c2cccc([N+](=O)[O-])c2)CC1)c1cccc([N+](=O)[O-])c1,0,-2,-5,0,2,.,.
Nc1c(C(=O)Nc2ccccc2)c2nc3ccccc3nc2n1-c1ccc(O)cc1,-4,-10,3,2,7,64*,65*
Nc1ccccc1C(=O)N1CCc2ccccc21,-4,.,-5,0,-1,-12,.
CCN(CC)CCCNc1nc2cc(OC)c(OC)cc2c2nc(-c3ccccc3)nn12,-6,-432,1,0,-2,61*,36
CCOC(=O)CSc1cccc2cccnc12,-4,-169,-4,0,24,96*,41*
Cc1cccc(N2CCN(C(=O)CCCn3c(=S)[nH]c4cc5c(cc4c3=O)OCO5)CC2)c1C,-5,-111,30,1,-3,54*,38
CCOC(=O)C1(C)CCN1C(=O)c1ccc2ccccc2c1 (centres undefined),.,.,-4,0,-6,-12,.
C=CCC[C@H](Cc1ccc(F)cc1)C(=O)OC[C@H](Cc1c[nH]c2ccccc12)NC(=O)[C@H](CC=C)CC(=O)N(CCO)Cc1ccccc1,-6,.,20,0,-6,18,.
CC(C)NC(=O)C1CCN(c2ccc(S(=O)(=O)N3CCOCC3)cc2Cl)CC1,-1,8,-14,0,-5,-9,.
O=C1CCCCC1(c1ccccc1)c1ccccc1,.,.,10,0,1,6,.
O=C(Nc1ccccc1)C1CCCN1/C=C/C(=O)C(F)(F)F (centres undefined),-1,24,1,0,-3,-3,.
CCCC(=O)N1CCCC1(C)C(=O)NCc1c(F)ccc(C)c1F (centres undefined),.,.,-7,0,1,-3,.
Nc1nc2c(ncn2[C@@H]2O[C@H](CNC(=O)[C@H](N)Cc3cncn3COCc3ccccc3)[C@@H](O)[C@H]2O)c(=O)[nH]1,.,.,-9,0,-1,.,.
CC(=O)Nc1cccc(NC(=O)C2CCCO2)c1 (centres undefined),.,.,-10,0,-5,-7,.
COc1ccc(OC)c(Nc2nc(-c3sc(NC(=O)CC(C)C)nc3C)cs2)c1,-7,1,10,1,5,58*,65*
CS(=O)(=O)c1ccc(C(=O)OCC(=O)N2CCOCC2)cc1[N+](=O)[O-],.,.,-4,0,-34,62*,59*
COc1cccc(/C=C/C(=C2\C(=O)N(c3ccccc3)N=C2C)c2ccc(Br)cc2)c1OC,.,.,2,-1,-3,79*,97*
N#CC1C=Cc2c(ccc3ccccc23)N1C(=O)c1ccccc1 (centres undefined),.,.,20,0,-5,60*,56*
CC(=O)O[C@H]1C(=O)[C@@]2(C)[C@H]([C@H](OC(=O)c3ccccc3)[C@]3(O)C[C@H](OC(=O)[C@H](O)C(NC(=O)c4ccccc4)c4ccccc4)C(C)=C1C3(C)C)[C@]1(OC(C)=O)CO[C@@H]1C[C@@H]2O (some centres undefined),-3,7,12,0,6,62,.
